Test results from publication PMC5540273 (PLoS ONE, 2017).

Columns and labels:
Conditions in all cases: concentration: 1 μM, replicates: in singlicate; n = 1
[1] = system: T1, RSK4(Kin.Dom.1-N-terminal)
T1 construct: gene RPS6KA6

[2] = system: T2, RSK4(Kin.Dom.2-C-terminal)
T2 construct: gene RPS6KA6

S6K1 = system: S6K1
SBK1 = system: SBK1
SGK2 = system: SGK2
SGK3 = system: SGK3
SGK = system: SGK
SIK2 = system: SIK2
SIK = system: SIK
SLK = system: SLK
SNARK = system: T3, SNARK
T3 construct: gene NUAK2

SNRK = system: SNRK
SRC = system: SRC
SRMS = system: SRMS
SRPK1 = system: SRPK1
SRPK2 = system: SRPK2
SRPK3 = system: SRPK3
STK16 = system: STK16
STK33 = system: STK33
STK35 = system: STK35
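Further: KINOMEscan kinase panel screen.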

Cc1ccc(NC(=O)c2ccnc(N3CCCCC3)c2)cc1-c1ccc(C(=O)NCC2CC2)cc1 [GW775610]
%Inh [1]: 0% | %Inh [2]: 39% | %Inh (S6K1): 19% | %Inh (SBK1): 0% | %Inh (SGK2): 5% | %Inh (SGK3): 0% | %Inh (SGK): 0% | %Inh (SIK2): 0% | %Inh (SIK): 0% | %Inh (SLK): 5% | %Inh (SNARK): 0% | %Inh (SNRK): 0% | %Inh (SRC): 0% | %Inh (SRMS): 0% | %Inh (SRPK1): 0% | %Inh (SRPK2): 0% | %Inh (SRPK3): 14% | %Inh (STK16): 0% | %Inh (STK33): 0% | %Inh (STK35): 0%

Cc1ccc(C)c(NC(=O)Nc2ccc(C)c(-c3ccc(C(=O)Nc4ccncc4)cc3)c2)c1 [GSK1398473]
%Inh [1]: 0% | %Inh [2]: 18% | %Inh (S6K1): 3% | %Inh (SBK1): 14% | %Inh (SGK2): 0% | %Inh (SGK3): 8% | %Inh (SGK): 0% | %Inh (SIK2): 0% | %Inh (SIK): 3% | %Inh (SLK): 17% | %Inh (SNARK): 0% | %Inh (SNRK): 5% | %Inh (SRC): 8% | %Inh (SRMS): 0% | %Inh (SRPK1): 26% | %Inh (SRPK2): 0% | %Inh (SRPK3): 0% | %Inh (STK16): 8% | %Inh (STK33): 3% | %Inh (STK35): 6%

Cc1cccc(Nc2nc(NCCN)ncc2C(N)=O)c1 [GSK1292139]
%Inh [1]: 21% | %Inh [2]: 23% | %Inh (S6K1): 14% | %Inh (SBK1): 72% | %Inh (SGK2): 0% | %Inh (SGK3): 8% | %Inh (SGK): 9% | %Inh (SIK2): 52% | %Inh (SIK): 19% | %Inh (SLK): 32% | %Inh (SNARK): 73% | %Inh (SNRK): 0% | %Inh (SRC): 40% | %Inh (SRMS): 0% | %Inh (SRPK1): 56% | %Inh (SRPK2): 18% | %Inh (SRPK3): 0% | %Inh (STK16): 30% | %Inh (STK33): 73% | %Inh (STK35): 34%

CCn1cnc2c(NCc3ccccc3)ncnc21 [SKF-96418]
%Inh [1]: 9% | %Inh [2]: 0% | %Inh (S6K1): 17% | %Inh (SBK1): 0% | %Inh (SGK2): 2% | %Inh (SGK3): 3% | %Inh (SGK): 2% | %Inh (SIK2): 0% | %Inh (SIK): 0% | %Inh (SLK): 0% | %Inh (SNARK): 0% | %Inh (SNRK): 0% | %Inh (SRC): 0% | %Inh (SRMS): 26% | %Inh (SRPK1): 0% | %Inh (SRPK2): 47% | %Inh (SRPK3): 18% | %Inh (STK16): 0% | %Inh (STK33): 0% | %Inh (STK35): 0%

Cc1ccccc1CC(=O)N1CCc2cc(-c3cn(C)c4ncnc(N)c34)ccc21 [GSK2603346]
%Inh [1]: 28% | %Inh [2]: 10% | %Inh (S6K1): 19% | %Inh (SBK1): 23% | %Inh (SGK2): 2% | %Inh (SGK3): 0% | %Inh (SGK): 0% | %Inh (SIK2): 0% | %Inh (SIK): 0% | %Inh (SLK): 48% | %Inh (SNARK): 34% | %Inh (SNRK): 0% | %Inh (SRC): 15% | %Inh (SRMS): 0% | %Inh (SRPK1): 18% | %Inh (SRPK2): 0% | %Inh (SRPK3): 0% | %Inh (STK16): 2% | %Inh (STK33): 3% | %Inh (STK35): 2%

Cc1cc(-c2c(-c3ccc(F)cc3)ncn2CCCN2CCOCC2)nc(N)n1 [SB-222517]
%Inh [1]: 20% | %Inh [2]: 0% | %Inh (S6K1): 11% | %Inh (SBK1): 18% | %Inh (SGK2): 0% | %Inh (SGK3): 3% | %Inh (SGK): 0% | %Inh (SIK2): 2% | %Inh (SIK): 0% | %Inh (SLK): 18% | %Inh (SNARK): 0% | %Inh (SNRK): 0% | %Inh (SRC): 22% | %Inh (SRMS): 26% | %Inh (SRPK1): 0% | %Inh (SRPK2): 0% | %Inh (SRPK3): 19% | %Inh (STK16): 0% | %Inh (STK33): 0% | %Inh (STK35): 0%

COc1cccc(-c2nc(-c3ccccc3)[nH]c2-c2ccncc2)c1 [SB-610250]
%Inh [1]: 0% | %Inh [2]: 63% | %Inh (S6K1): 19% | %Inh (SBK1): 9% | %Inh (SGK2): 40% | %Inh (SGK3): 0% | %Inh (SGK): 31% | %Inh (SIK2): 0% | %Inh (SIK): 1% | %Inh (SLK): 6% | %Inh (SNARK): 0% | %Inh (SNRK): 0% | %Inh (SRC): 21% | %Inh (SRMS): 0% | %Inh (SRPK1): 25% | %Inh (SRPK2): 0% | %Inh (SRPK3): 0% | %Inh (STK16): 9% | %Inh (STK33): 5% | %Inh (STK35): 0%

Cc1cccc(Nc2nc(N[C@H]3CCCC[C@H]3N)ncc2C(N)=O)c1.Cl [GSK986310]
%Inh [1]: 12% | %Inh [2]: 30% | %Inh (S6K1): 16% | %Inh (SBK1): 71% | %Inh (SGK2): 4% | %Inh (SGK3): 0% | %Inh (SGK): 0% | %Inh (SIK2): 26% | %Inh (SIK): 53% | %Inh (SLK): 72% | %Inh (SNARK): 39% | %Inh (SNRK): 11% | %Inh (SRC): 65% | %Inh (SRMS): 0% | %Inh (SRPK1): 44% | %Inh (SRPK2): 0% | %Inh (SRPK3): 0% | %Inh (STK16): 24% | %Inh (STK33): 55% | %Inh (STK35): 28%
